MPTP block: inhibitors of mitochondrial permeability transition pore | isolated mouse mitochondria, Ca2+ swelling absorbance, 30 min | inhibition, % at 10 µM | actives 1.4% (n = 360,000) | AID 602449;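 active = inhibition of 50% or more, scaled per plate between neutral and stimulator controls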;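 also: 0% = DMSO wells given calcium and 100% = 1 mM EGTA wells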
CR mimetic SO: yeast age-related superoxide inhibition as caloric restriction mimetic; S. cerevisiae aged cells, superoxide DHE fluorescence; stronger effect = lower value; superoxide response (% of plate mean), % at 10 µM; actives 0.18% (n = 330,000); AID 2690;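 active = superoxide response under a set limit, about three screen SD below normal, cut at about 65% in these data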;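 also: yeast aged for seven days with compound at 30 °C before DHE staining; 100% = average MFI of all compound-treated wells on the plate with controls excluded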
SUMO Mot1 rescue: SUMOylation pathway inhibition by Mot1-301 growth rescue; S. cerevisiae Mot1-301 growth rescue, ATP luminescence, 38.5C; percent above DMSO median, 100 means doubled; growth rescue, % at 18.8 µM; actives 1% (n = 320,000);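 active = every valid replicate shows activation above 250% relative to neutral control wells; inactive = the rest, any valid replicate at or below 250%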;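 also: OY570 slx delta 5 strain wells were the positive control but not used for scaling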
aDG glyco up: increases alpha dystroglycan glycosylation | Pro5-aDG cells, alpha-DG glycosylation AlphaScreen (IIH6); 0% Pro5, 100% B10-LARGE cell signal | activation, % at 10 µM | actives 0.22% (n = 360,000);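 active = activation of at least 8% versus controls, or a plate z-score of at least 8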;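 also: Pro5 are CHO cells carrying HIG-tagged alpha-DG that lacks glycosylation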
FAS-TE inh: blocks the thioesterase domain of human fatty acid synthase | P49327 | recombinant FAS-TE, OMFH fluorogenic substrate, fluorescence endpoint | inhibition, % at 15 µM | actives 0.67% (n = 360,000) | AID 602261;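 active = compounds whose normalised, plate-corrected inhibition of enzyme fluorescence in the single-dose primary screen is 50% or more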;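 also: 0% = DMSO with enzyme and 100% = substrate without enzyme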
Target sequence (P49327 whole entry, looked up, the tested form may be a part): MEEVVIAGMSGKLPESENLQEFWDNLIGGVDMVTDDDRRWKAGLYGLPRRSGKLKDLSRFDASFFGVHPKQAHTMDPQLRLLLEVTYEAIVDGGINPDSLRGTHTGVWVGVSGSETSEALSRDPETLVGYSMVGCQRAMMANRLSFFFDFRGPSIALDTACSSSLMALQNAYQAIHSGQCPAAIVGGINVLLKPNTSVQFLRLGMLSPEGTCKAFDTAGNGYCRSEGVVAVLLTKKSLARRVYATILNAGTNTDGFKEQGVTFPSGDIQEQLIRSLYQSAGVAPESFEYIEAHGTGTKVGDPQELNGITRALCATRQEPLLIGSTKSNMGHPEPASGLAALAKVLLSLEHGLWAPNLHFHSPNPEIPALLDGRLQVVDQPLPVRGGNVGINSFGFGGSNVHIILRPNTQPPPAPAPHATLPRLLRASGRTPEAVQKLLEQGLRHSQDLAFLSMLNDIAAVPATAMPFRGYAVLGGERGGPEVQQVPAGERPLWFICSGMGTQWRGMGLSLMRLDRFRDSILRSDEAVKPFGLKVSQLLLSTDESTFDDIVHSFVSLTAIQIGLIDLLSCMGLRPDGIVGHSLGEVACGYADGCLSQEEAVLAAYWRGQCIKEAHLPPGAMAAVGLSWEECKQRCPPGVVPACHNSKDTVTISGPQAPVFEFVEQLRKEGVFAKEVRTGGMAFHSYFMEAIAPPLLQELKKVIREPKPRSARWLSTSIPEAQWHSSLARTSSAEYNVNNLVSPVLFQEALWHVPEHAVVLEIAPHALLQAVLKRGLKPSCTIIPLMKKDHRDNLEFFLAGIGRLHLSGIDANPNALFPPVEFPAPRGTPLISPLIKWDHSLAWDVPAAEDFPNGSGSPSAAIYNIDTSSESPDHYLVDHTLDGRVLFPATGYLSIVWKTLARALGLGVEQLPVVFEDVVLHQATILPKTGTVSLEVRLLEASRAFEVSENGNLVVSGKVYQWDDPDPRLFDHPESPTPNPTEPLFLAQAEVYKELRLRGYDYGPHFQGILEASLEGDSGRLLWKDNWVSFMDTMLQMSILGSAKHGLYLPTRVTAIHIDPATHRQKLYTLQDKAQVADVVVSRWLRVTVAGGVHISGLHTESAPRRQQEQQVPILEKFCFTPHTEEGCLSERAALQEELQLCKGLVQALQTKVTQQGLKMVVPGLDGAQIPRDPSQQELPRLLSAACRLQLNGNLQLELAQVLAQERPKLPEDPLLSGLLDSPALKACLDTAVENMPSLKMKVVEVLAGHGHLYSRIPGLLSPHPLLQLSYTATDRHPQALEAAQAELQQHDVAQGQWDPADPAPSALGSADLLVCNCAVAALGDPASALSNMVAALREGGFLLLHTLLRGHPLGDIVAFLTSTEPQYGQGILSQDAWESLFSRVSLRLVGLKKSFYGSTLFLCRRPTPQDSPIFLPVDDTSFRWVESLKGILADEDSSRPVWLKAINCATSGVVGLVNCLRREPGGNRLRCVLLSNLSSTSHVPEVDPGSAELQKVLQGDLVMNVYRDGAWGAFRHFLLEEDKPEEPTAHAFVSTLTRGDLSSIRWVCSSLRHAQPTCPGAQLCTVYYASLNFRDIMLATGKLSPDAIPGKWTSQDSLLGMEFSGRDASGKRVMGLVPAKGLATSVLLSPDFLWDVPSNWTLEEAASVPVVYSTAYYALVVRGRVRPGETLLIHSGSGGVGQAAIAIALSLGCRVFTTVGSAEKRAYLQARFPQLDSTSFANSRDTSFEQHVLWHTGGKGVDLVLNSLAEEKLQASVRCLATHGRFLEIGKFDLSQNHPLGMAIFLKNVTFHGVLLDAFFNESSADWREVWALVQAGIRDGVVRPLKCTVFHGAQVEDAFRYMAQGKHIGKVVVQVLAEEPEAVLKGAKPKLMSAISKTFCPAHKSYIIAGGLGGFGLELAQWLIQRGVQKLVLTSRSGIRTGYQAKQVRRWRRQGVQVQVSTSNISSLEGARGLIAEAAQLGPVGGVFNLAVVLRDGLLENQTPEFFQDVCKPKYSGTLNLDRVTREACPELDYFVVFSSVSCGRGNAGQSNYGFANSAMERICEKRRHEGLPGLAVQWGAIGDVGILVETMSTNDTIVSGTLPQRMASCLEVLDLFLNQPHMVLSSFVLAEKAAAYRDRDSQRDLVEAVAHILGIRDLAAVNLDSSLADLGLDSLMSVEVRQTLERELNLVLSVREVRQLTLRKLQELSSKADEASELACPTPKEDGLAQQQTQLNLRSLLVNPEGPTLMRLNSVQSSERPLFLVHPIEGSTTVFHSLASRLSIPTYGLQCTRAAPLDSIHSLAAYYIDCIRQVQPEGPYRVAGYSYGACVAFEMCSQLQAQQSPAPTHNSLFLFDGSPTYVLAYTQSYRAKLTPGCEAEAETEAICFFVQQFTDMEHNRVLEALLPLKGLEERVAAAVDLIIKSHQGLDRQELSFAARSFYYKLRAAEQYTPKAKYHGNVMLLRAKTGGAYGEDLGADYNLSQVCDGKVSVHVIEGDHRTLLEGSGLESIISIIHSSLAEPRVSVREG
Cardio protect: modulators protecting cardiomyocytes from myocardial damage; H9c2 cardiomyocytes, H2O2 injury protection, ATPLite, 2 h; protection from H2O2 cell death, % at 20 µM; actives 0.63% (n = 360,000); AID 588492;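 active = compounds giving at least 50% protection of heart cells from peroxide-induced death in the single-dose screen, raw or plate-pattern-corrected value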;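 also: 0% = DMSO wells with peroxide and 100% = DMSO wells without peroxide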
* hit, by the source's call. Hits are enriched below; roughly 3.8% of the tested compounds scored in any of these assays.

For CCOc1ccc2[nH]c(=O)c(CN(CCO)C(c3nnnn3C3CCCCC3)C(C)C)cc2c1 (configuration not stated) the results were MPTP block 2, aDG glyco up 0, FAS-TE inh -7 and Cardio protect 103*.
CC1=C(C(=O)N2CCCCCC2)CC(CC(=O)NCC2CCCCC2)C(=O)N1CCCN1CCCC1=O (configuration not stated) was read as MPTP block 0, aDG glyco up 0 and FAS-TE inh -3.
`Cc1ccc(-c2cc(C(F)F)n3ncc(C(=O)N4CCCc5ccccc54)c3n2)cc1` gave MPTP block 1, CR mimetic SO 104, SUMO Mot1 rescue 383*, aDG glyco up 0, FAS-TE inh 18 and Cardio protect -10.
O=C1C=C(NCc2ccccc2)c2ccccc2C1=O was read as MPTP block 1, aDG glyco up 8.7*, FAS-TE inh 3 and Cardio protect -33.
Cc1ccc(CN2CCC(CNC(=O)c3ccc(NC(=O)C4=CSCCO4)cc3)CC2)cc1 was read as MPTP block -1, CR mimetic SO 90, SUMO Mot1 rescue -7, aDG glyco up 2, FAS-TE inh -7 and Cardio protect -2.
Screening O=C(Nc1cc(Br)c(O)c(Br)c1)c1cccc(NC(=O)c2ccco2)c1 returned MPTP block 1, CR mimetic SO 103, SUMO Mot1 rescue -12, aDG glyco up 0, FAS-TE inh -1 and Cardio protect -3.
COc1ccccc1CN(C)C(=O)c1cc(-c2cc(OC)c(OC)c(OC)c2)nc2ccccc12 was read as MPTP block 0, CR mimetic SO 93, SUMO Mot1 rescue 1, aDG glyco up 0, FAS-TE inh 22 and Cardio protect 50*.
Screening CC1=C(C(=O)Nc2cccnc2)C(c2cccnc2)n2nc(-c3cccs3)nc2N1 (configuration not stated) returned MPTP block 1, CR mimetic SO 98, SUMO Mot1 rescue 350*, aDG glyco up 1, FAS-TE inh -11 and Cardio protect 1.
CC(=O)N1N=C(c2ccccc2)CC1c1cccc([N+](=O)[O-])c1 (configuration not stated) was read as MPTP block 1, CR mimetic SO 98, SUMO Mot1 rescue -2, aDG glyco up 0, FAS-TE inh 15 and Cardio protect -6.
`COc1ccc(NC(=O)CCCN2C(=O)C(c3ccccc3)Oc3cccnc32)c(OC)c1` (configuration not stated) gave MPTP block -1, CR mimetic SO 92, SUMO Mot1 rescue 339*, aDG glyco up 0, FAS-TE inh 5 and Cardio protect -4.
`COc1cccc(CN2CCNC(=O)C2CC(=O)NCCCC2CCCC2)c1OC` (configuration not stated) gave MPTP block 1, CR mimetic SO 108, SUMO Mot1 rescue -14, aDG glyco up 0, FAS-TE inh 17 and Cardio protect 6.
For Cn1c(N)c(NC(=S)NC2CCCCC2)c(=O)n(C)c1=O the results were MPTP block 0, aDG glyco up 0, FAS-TE inh -2 and Cardio protect 1.
Cc1cc(SCC(=O)N/N=C/c2ccc(O)c(O)c2)c(C)cc1Br was read as MPTP block 7, CR mimetic SO 89, SUMO Mot1 rescue 6, aDG glyco up 0, FAS-TE inh 5 and Cardio protect 54*.
CCC(C)[C@H]1CNC(=S)N1CCc1cccc2ccccc12 (some centres not stated) was read as MPTP block 1, CR mimetic SO 100, SUMO Mot1 rescue 172, aDG glyco up 0, FAS-TE inh 7 and Cardio protect 4.
`O=C(CCc1nc2ccccc2c(=O)[nH]1)NNC(=O)c1cccc(Cl)c1` gave MPTP block -1, CR mimetic SO 102, SUMO Mot1 rescue 14, aDG glyco up 0, FAS-TE inh -5 and Cardio protect 70*.
N#CC1=C(N)NC(SCC(=O)c2ccccc2)=C(C#N)C12CCCC2 was read as MPTP block 19, CR mimetic SO 107, SUMO Mot1 rescue 11, aDG glyco up 0, FAS-TE inh -1 and Cardio protect -12.
Screening Cc1[nH]n(C2=NCCS2)c(=O)c1N=Nc1cccc(C(F)(F)F)c1 returned MPTP block -29, CR mimetic SO 70, SUMO Mot1 rescue 13, aDG glyco up 5, FAS-TE inh 11 and Cardio protect 62*.
